Here are results for 21 molecules from PubChem BioAssay (NCATS).

A number with no mark means an inactive call. Inconclusive results are not listed. Activity calls are given as the source filed them. Unless noted, the call rests on the fitted dose curve; in most records, active means well fitted curve in either direction with a large enough effect (not every such curve was filed as active); inconclusive means small, poorly fitted or top-dose-only effect, or another doubt; inactive means flat fitted curve, though single readings scatter.

The nature of assay [1]: AP1 Signaling Pathway (AID 357). Further: on the % scale 0 is the no-effect control and ±100 the full control effect. The conditions noted are these: ME-180 AP-1-bla reporter, EGF-induced, beta-lactamase ratio, 5 h; at 17.2 µM (top of the series) unless noted. In a few lines: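 Cells are seeded overnight, exposed to compound titrations and an EC50 level of EGF for 5 hours at 37 °C, then loaded with CCF4 dye for 2.5 hours. Beta-lactamase activity under the AP-1 element is read as a blue/green ratio.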

Assay [2] is described as follows: NFAT Signaling Pathway (AID 444).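 Further: carbachol stimulus at about its EC50 of 1 µM final; on the % scale 0 is the no-effect control and ±100 the full control effect.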 The conditions noted are these: Jurkat NFAT-bla M1, carbachol, beta-lactamase ratio, 5 h; at 17.2 µM (top of the series) unless noted. The essentials:
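Read-out: CCF4 FRET ratio (460 nm/530 nm) after 1 h RT dye loading, used for %activity and AC50 from titration series. Cells: Jurkat NFAT-β-lactamase/M1 line, treated with compound plus 1 uM carbachol for 5 h, 37 °C.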

The nature of assay [3]: Stat Signaling Pathway (AID 446).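 Further: ME-180 cervical cancer cells given 40 pM IL-6 alongside compound; SIE-controlled beta-lactamase reporter measured as 460/530 nm FRET emission ratio; on the % scale 0 is the no-effect control and ±100 the full control effect.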 The following applies: ME-180 SIE beta-lactamase reporter, IL-6 stimulated, 5 h; at 17.2 µM (top of the series) unless noted. In a few lines: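 Screening format detects activators and inhibitors alike: ME-180 SIE-bla cells stimulated at 40 pM IL-6 for 5 hrs with compound, then dual-emission beta-lactamase read at 405 nm excitation.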
The target in assay [4] is Glucocorticoid receptor (Homo sapiens) (UniProt P04150). The assay can be described thus: GR-GFP Redistribution (AID 450;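 active means compounds whose dose series gives a full or clear partial fitted curve of increased nuclear translocation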; further: potency means the concentration at half of the fitted maximal effect).
Glucocorticoid receptor (Homo sapiens), sequence (P04150 whole entry, looked up): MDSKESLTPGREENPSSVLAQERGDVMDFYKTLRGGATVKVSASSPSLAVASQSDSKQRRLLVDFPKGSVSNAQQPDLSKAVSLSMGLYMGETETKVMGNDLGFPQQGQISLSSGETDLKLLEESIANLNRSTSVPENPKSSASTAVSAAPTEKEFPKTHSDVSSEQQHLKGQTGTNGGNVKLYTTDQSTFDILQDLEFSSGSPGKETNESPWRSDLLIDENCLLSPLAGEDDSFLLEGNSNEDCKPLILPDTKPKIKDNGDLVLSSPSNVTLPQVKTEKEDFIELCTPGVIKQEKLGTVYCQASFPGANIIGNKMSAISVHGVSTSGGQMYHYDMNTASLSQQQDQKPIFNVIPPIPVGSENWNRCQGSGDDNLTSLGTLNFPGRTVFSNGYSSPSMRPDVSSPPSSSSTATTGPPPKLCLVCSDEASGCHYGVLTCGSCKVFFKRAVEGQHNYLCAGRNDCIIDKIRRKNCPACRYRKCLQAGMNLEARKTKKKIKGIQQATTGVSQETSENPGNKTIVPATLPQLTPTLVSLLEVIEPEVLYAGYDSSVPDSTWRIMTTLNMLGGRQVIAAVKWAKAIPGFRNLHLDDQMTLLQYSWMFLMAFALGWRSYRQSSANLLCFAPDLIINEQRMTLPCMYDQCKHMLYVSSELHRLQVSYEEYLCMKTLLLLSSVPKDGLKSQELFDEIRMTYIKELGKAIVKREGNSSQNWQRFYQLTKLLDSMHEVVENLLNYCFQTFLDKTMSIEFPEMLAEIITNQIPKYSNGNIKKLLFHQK
The nature of assay [5]: qHTS Assay for Identification of Small Molecule Agonists for Hypoxia Response Element Signaling Pathway (AID 914; active means well fitted activation curve with a large enough effect in the signal ratio, with a control signal flat, not every such curve was filed as active; the % refers to the signal ratio; further: potency means the concentration at half of the fitted maximal effect; on activation: % of control where 0% means no effect). The following applies: ME-180 HRE-bla reporter, beta-lactamase ratio, CoCl2, 17 h; activation: active compounds read high. In a few lines: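 ME-180 cells carrying an HRE-driven beta-lactamase reporter were treated with compounds in a titration series plus an EC50 level of CoCl2 for 17 h at 37 degrees Celsius; CCF4 readout as the 460nm/530nm ratio gave AC50 values.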
A general note: Quantitative high-throughput screening tests each substance at several concentrations.

Assay [6] deals with Mitogen-activated protein kinase 10 (Mus musculus) (UniProt Q61831). The experiment in a line: JNK3 AlphaScreen Assay (AID 530).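 Further: kinase came from lysate of stimulated human HepG2 cells; signal reports phosphorylation of biotinylated GST-cJun 1-79 at Ser73 with 10 µM ATP; on the % scale 0 is the no-effect control and ±100 the full control effect.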 In a few lines:
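Room-temperature AlphaScreen kinase assay; pre-activated HepG2 lysate as JNK3 source, biotin-GST-cJun(1-79) substrate, 10 uM ATP, compound 15 min preincubation.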
On the technique in general: In Alpha technology, singlet oxygen from a donor bead excites a nearby acceptor bead.

Assay [7] concerns the target 3',5'-cyclic-AMP phosphodiesterase 4B (Homo sapiens) (UniProt Q07343). The experiment in a line: qHTS Assay for Inhibitors of PDE-IV (AID 607; active means well fitted activation curve with a large enough effect in the main read-out, with a control signal flat, not every such curve was filed as active; further: % of control where 0% means no effect). In a few lines: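 The readout is membrane depolarisation from a cAMP-sensing CNG channel, detected with a potential dye at ex 535/em 590. Cells were HEK293-derived (endogenous PDE-IV) at 1000 cells/well, titrated up to 22.9 uM final.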

The nature of assay [8]: qHTS Assay for Identification of Small Molecule Agonists for Thrombopoietin (TPO) Signaling Pathway (AID 917; active means well fitted curve in the direction sought with a large enough effect; an effect the other way counts as inactive or inconclusive; further: on the % scale 0 is the no-effect control and ±100 the full control effect). The essentials:
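Murine Ba/F3 cells stably expressing human TPO receptor and a Glycoprotein IIb promoter–luciferase reporter were IL-3-starved overnight, then treated with compounds plus TPO (26 pM final, its EC50) for 24 hrs at 37 C; luminescence was read.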

Assay [9] addresses Pyruvate kinase (Leishmania mexicana) (UniProt Q27686). The assay can be described thus: qHTS Validation Assay for Inhibitors of Leishmania Mexicana Pyruvate Kinase (AID 945; active means well fitted curve in the direction sought with a large enough effect; an effect the other way counts as inactive or inconclusive;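 further: 0% = DMSO only neutral control wells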). The essentials:
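LmPYK E451W 0.2 nM; 0.5 mM PEP, 0.1 mM ADP, 7 mM MgCl2, 50 mM KCl, imidazole pH 7.2, 0.01% Tween 20, 0.05% BSA; 1 h RT; PKLight luminescence; DMSO-normalized.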

In assay [10] the target is Pyruvate kinase PKM (Homo sapiens) (UniProt P14618). The assay can be described thus: qHTS Assay for Activators of Human Muscle Pyruvate Kinase (AID 954; active means well fitted curve in the direction sought with a large enough effect, not every such curve was filed as active;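 further: 0% = uninhibited enzyme and -100% = no enzyme or full thiadiazolimine inhibition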). The essentials: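 Reaction: 0.1 nM purified PKM2 with 0.5 mM phosphoenolpyruvate and 0.1 mM ADP, room temperature, 1 h. Readout: luciferase-based ATP luminescence after stop reagent. Activators judged against a 0.3 nM enzyme column.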
Pyruvate kinase PKM (Homo sapiens), sequence (P14618 whole entry, looked up): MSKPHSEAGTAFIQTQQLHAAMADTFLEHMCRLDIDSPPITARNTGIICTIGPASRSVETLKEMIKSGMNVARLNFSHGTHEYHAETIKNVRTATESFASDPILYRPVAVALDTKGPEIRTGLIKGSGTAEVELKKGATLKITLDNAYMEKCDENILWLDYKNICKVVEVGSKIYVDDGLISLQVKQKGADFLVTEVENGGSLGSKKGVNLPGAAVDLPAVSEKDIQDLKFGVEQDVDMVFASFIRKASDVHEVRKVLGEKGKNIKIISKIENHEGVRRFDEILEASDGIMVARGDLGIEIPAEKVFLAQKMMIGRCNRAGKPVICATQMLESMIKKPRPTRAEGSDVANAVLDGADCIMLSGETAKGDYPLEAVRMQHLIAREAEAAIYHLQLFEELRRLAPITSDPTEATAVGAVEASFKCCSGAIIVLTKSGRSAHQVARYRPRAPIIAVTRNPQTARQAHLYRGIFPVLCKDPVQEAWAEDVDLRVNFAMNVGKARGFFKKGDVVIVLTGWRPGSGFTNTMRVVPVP

In assay [11] the target is Alpha-galactosidase A (Homo sapiens) (UniProt P06280). The experiment in a line: Counterscreen for Glucocerebrosidase Inhibitors: qHTS Assay for Human alpha-Galactosidase at pH 4.5 (AID 992; active means well fitted curve in the direction sought with a large enough effect; an effect the other way counts as inactive or inconclusive; further: 0% is about no effect). The essentials:
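Concentration-response curves (0.7 nM to 77 uM final) were modeled with the Hill equation to give AC50. Reactions: 2 nM enzyme, 80 uM fluorogenic alpha-galactoside, pH 4.5 citric acid buffer, 20 min, room temperature.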

Assay [12] has as its target alpha-glucosidase (Oryza sativa, rice) (UniProt Q653V4). The assay can be described thus: Counterscreen for Glucocerebrosidase Inhibitors: qHTS Assay for Rice alpha-Glucosidase at pH 5.0 (AID 997; active means well fitted curve in the direction sought with a large enough effect; an effect the other way counts as inactive or inconclusive;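 further: 0% = full activity with enzyme and -100% = basal without enzyme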). The essentials: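 Rice alpha-glucosidase (4 nM final) with 400 uM 4-methylumbelliferyl-alpha-D-glucopyranoside in citrate buffer pH 5.0, 20 min at room temperature, stopped at pH 10; fluorescence 365/440 nm, compounds 0.7 nM–77 uM, AC50 from Hill fits.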
On the technique in general: Counterscreens check selectivity or assay interference.

Assay [13] deals with Cytochrome P450 3A4 (Homo sapiens) (UniProt P08684). The assay can be described thus: qHTS Assay for Activators of Cytochrome P450 3A4 (AID 885; active means well fitted curve in the direction sought with a large enough effect; an effect the other way counts as inactive or inconclusive; further: nearly all actives have a fitted effect of over 65% in size). The essentials:
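Steps: enzyme/substrate mix dispensed; compound added, 10 min RT; NADPH regeneration solution added, 60 min RT; luciferin detection buffer stops reaction; 20 min later luminescence measured.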

The target of assay [14] is DNA dC->dU-editing enzyme APOBEC-3G (Homo sapiens) (UniProt Q9HC16). The experiment in a line: qHTS for inhibitors of Vif-A3G interactions: Validation (AID 588379; active means well fitted curve in the direction sought with a large enough effect; an effect the other way counts as inactive or inconclusive; further: 0% is about no effect). In a few lines: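 HeLa cells stably expressing Vif and A3G-eYFP, 700 cells/well, incubated overnight at 37 deg C, then exposed to compound overnight at 37 deg C. Inhibition of Vif-mediated degradation read as increased yellow fluorescence (Ex 488/Em 500-530) by laser-scanning cytometry.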
DNA dC->dU-editing enzyme APOBEC-3G (Homo sapiens), sequence (Q9HC16 whole entry, looked up): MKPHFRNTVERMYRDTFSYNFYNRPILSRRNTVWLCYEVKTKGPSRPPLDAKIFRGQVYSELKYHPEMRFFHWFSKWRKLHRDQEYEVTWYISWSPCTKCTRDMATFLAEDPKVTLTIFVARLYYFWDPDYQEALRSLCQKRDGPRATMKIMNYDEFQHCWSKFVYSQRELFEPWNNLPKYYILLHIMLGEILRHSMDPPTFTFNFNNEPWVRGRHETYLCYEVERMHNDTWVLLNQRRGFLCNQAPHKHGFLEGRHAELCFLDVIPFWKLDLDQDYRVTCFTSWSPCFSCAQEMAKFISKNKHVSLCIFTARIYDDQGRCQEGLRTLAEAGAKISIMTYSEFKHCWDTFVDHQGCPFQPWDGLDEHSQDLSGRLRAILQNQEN

Alpha-galactosidase A (Homo sapiens), sequence (P06280 whole entry, looked up): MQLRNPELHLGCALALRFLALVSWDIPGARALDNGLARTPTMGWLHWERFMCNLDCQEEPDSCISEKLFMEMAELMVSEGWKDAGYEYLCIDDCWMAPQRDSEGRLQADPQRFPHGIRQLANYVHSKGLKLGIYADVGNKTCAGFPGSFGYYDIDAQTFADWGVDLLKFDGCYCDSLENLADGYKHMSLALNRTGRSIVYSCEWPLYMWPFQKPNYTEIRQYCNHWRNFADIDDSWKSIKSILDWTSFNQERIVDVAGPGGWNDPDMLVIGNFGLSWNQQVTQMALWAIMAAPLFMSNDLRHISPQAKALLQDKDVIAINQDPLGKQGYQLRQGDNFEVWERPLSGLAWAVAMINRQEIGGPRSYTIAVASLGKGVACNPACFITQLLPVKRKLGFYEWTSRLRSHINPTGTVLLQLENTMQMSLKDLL
Pyruvate kinase (Leishmania mexicana), sequence (Q27686 2-499 E452W): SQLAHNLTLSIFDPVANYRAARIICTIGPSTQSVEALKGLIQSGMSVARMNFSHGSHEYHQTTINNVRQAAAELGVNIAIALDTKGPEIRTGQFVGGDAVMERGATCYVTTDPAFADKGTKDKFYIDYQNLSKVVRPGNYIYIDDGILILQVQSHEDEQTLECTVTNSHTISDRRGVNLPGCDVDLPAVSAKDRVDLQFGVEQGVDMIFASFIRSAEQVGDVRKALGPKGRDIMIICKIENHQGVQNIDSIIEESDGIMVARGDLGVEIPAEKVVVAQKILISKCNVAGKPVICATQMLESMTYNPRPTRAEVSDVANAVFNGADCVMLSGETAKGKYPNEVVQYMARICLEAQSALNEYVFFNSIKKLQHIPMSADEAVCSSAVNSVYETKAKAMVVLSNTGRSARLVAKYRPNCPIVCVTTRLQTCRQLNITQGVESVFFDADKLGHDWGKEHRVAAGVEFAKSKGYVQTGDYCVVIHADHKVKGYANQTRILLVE
Cytochrome P450 3A4 (Homo sapiens), sequence (P08684 whole entry, looked up): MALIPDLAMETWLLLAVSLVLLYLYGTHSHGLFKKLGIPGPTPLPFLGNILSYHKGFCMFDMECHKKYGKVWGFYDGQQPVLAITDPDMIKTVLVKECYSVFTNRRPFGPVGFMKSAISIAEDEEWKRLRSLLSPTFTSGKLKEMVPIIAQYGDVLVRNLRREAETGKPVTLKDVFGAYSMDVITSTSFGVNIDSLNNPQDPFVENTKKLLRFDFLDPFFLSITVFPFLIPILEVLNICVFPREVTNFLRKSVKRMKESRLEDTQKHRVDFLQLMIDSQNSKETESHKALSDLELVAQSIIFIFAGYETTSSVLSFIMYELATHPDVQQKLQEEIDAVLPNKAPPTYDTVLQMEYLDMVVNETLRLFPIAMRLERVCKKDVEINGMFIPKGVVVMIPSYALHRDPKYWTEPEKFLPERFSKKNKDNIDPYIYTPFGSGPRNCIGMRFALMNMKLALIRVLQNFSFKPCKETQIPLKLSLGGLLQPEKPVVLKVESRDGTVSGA
3',5'-cyclic-AMP phosphodiesterase 4B (Homo sapiens), sequence (Q07343 whole entry, looked up): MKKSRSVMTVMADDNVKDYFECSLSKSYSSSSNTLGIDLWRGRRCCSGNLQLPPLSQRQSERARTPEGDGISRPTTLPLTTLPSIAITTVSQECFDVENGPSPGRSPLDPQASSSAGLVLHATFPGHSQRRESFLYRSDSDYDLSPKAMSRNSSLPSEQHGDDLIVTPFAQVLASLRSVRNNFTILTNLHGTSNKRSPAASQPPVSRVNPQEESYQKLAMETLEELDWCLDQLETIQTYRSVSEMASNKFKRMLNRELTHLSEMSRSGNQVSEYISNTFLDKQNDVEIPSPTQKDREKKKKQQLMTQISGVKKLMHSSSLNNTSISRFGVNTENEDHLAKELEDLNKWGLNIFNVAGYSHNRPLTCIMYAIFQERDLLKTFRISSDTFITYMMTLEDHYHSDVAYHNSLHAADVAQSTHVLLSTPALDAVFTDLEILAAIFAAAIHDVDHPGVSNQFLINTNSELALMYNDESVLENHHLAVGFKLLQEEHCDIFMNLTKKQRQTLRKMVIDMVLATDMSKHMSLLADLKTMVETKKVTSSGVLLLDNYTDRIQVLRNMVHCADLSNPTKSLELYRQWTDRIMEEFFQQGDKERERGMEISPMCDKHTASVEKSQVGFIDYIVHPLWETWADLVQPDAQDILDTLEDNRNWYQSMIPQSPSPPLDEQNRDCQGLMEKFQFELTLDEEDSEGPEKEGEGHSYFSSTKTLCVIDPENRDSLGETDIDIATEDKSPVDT

In the case of `CCOc1ccc(C2C(C#N)=C(N)SC(N)=C2C#N)cc1OC`, the activity change, negative = inhibition in [1] was 0.186%; in assay [2], 10.8%. In assay [3], the activity, negative = inhibition was -5.25%. Besides, the Potency in assay [4] was > 20.6 µM. For the same molecule, the activation in [5] is -15.3%.
`O=C(NC1CCS(=O)(=O)C1)c1c(NC(=O)C2COc3ccccc3O2)sc2c1CCCC2` (configuration not stated): the activity change, negative = inhibition in [1] was -20.8%; in [2], -18.5%. Moreover, the activity, negative = inhibition in [3] is -9.79%. Besides, the Potency was > 20.6 µM in [4] and 5.01 µM (active) in [5].
As to `CN1c2ccccc2-c2nc3ccccc3n2C1c1ccco1` (configuration not stated), the values for the activity change, negative = inhibition in assay [1] and in [2] were 5.2% and -6.44%, respectively. Moreover, the activity, negative = inhibition in assay [3] is -0.11%. In addition, the Potency in [4] was > 20.6 µM. In addition, the activation in assay [5] was -8.71%.
Take `CC(=O)[C@@]1(O)CC[C@@H]2[C@@H]3CCC4=CC(=O)CC[C@@]4(C)[C@H]3CC[C@]21C`: the activity change, negative = inhibition is 4.89% [at 38 µM] in assay [1] and -13.4% [at 38 µM] in assay [2]. Further, the activity, negative = inhibition in [3] is -11.8% [at 38 µM]. For the same molecule, the Potency in assay [4] was 0.162 µM (active). In addition, the Potency entry in assay [6], in [7], in [8] and in [9] was “inactive” each time. For the same molecule, the result in assay [10], in assay [11] and in [12] was inactive.
Turning to `CCN(CC)CCNc1ncnc2c1[nH]c1ccc(OC)cc12`, the activity change, negative = inhibition in [1] is 7.05%; in assay [2] it was -11.4%. Also, the activity, negative = inhibition in [3] was 3.82%. Also, the Potency in [4] is > 20.6 µM. The activation in assay [5] was 2.09%.
In the same order, the values of `Cc1ccc(OCc2nnc(NC(=O)c3ccco3)s2)c(C)c1` are -4.34%, 11.7%, -14.8%, > 20.6 µM and -11.9%.
Taken in the same sequence, the figures for `CC1(C)Cc2nc(NCCN3CCOCC3)c(C#N)cc2CO1` were 7.57%, 7.63%, 11%, > 20.6 µM and 3.3%.
On to `CN1C[C@@H](C(=O)N[C@]2(C)O[C@]3(O)[C@H]4CCCN4C(=O)[C@H](Cc4ccccc4)N3C2=O)C[C@H]2c3cccc4[nH]cc(c34)C[C@@H]21`, for which the figures for the activity change, negative = inhibition in [1] and in [2] were -19.9% [at 38 µM] and -15.6% [at 38 µM], respectively. Further, the activity, negative = inhibition in assay [3] was -18.4% [at 38 µM]. For the same molecule, the Potency in assay [4] is > 46 µM. In addition, the Potency result in [6], in assay [8] and in [9] was “inactive” each time. Besides, the outcome in assay [10], in [11] and in [12] was inactive.
`COC1=CC(=O)CC(C)C12Oc1c(Cl)c(OC)cc(OC)c1C2=O` (configuration not stated): the activity change, negative = inhibition in assay [1] was -16.1%; in assay [2] it was -12.3%. Also, the activity, negative = inhibition in assay [3] was 4.38%. Besides, the Potency in assay [4] was > 20.6 µM. Further, the Potency entry in assay [13] is “inactive”. For the same molecule, the molecule was called inactive in assay [14].
Turning to `Cc1cc(C)nc(N(C#N)CN2C(=O)c3ccccc3C2=O)n1`, the activity change, negative = inhibition in assay [1] is 2.24%; in assay [2] it was -1.49%. Moreover, the activity, negative = inhibition in assay [3] was 0.344%. Besides, the Potency in assay [4] is > 20.6 µM. In addition, the activation in [5] was 12.2%.
In the same order, the values of `CC(C)c1nc(N2CCOCC2)c(C#N)c2c1COC(C)(C)C2` are -19.1%, -4.43%, 11.9%, > 20.6 µM and -24.7%.
For the molecule `CC1(C)CC(=O)C(C=Nc2ccc(Cl)cn2)=C(O)C1`, the activity change, negative = inhibition is -10.2% in assay [1] and 17.4% in [2]. Further, in assay [3], the activity, negative = inhibition was 21.1%. The Potency in [4] was > 20.6 µM. The activation in assay [5] is -14.7%.
Taken in the same sequence, the figures for `COC(=O)C(NC(C)=O)(Nc1nc2c(s1)CCCC2)C(F)(F)F` (configuration not stated) were 1.18%, -2.64%, -8.22%, > 20.6 µM and -17%.
Taken in the same sequence, the figures for `Cc1cc(C)c(S(=O)(=O)O)c(C)n1` were 6.1%, -2.21%, 6.56%, > 20.6 µM and 11.7%.
In the case of `O=C(O)CCCC(=O)Nc1ccn(-c2ccccc2)n1`, the activity change, negative = inhibition in assay [1] is 1.68%; in [2], -4.19%. Also, the activity, negative = inhibition in [3] is 0.897%. Besides, the Potency in [4] was > 20.6 µM. Besides, the activation in [5] is 6.56%.
In the same order, the values of `NC(=O)CSc1nc(N)c2c3c(sc2n1)CCCCC3` are -2.28%, -8.37%, -4.35%, > 20.6 µM and -10.3%.
Consider `CCC(C(=O)Nc1ncn[nH]1)(C(F)(F)F)C(F)(F)F`, for which the figures for the activity change, negative = inhibition in assay [1] and in assay [2] were 3.02% and -11.9%, respectively. For the same molecule, the activity, negative = inhibition in assay [3] was 13%. Further, in [4], the Potency was > 20.6 µM. Further, in assay [5], the activation was -10.1%.
On to `CC(C)NC(=O)N1CCOCCOCCN(C(=O)NC(C)C)CCOCCOCC1`, for which the activity change, negative = inhibition in [1] was 8.52%; in assay [2], 0.977%. In addition, the activity, negative = inhibition in [3] is 0.97%. Besides, the Potency in assay [4] is > 20.6 µM. For the same molecule, the activation in [5] is 3.05%.
In the same order, the values of `CCOC(=O)c1c(CNCCN(CC)CC)n(C)c2cc(Br)c(OC)cc12` are 5.94%, 5.36%, -6.2%, > 20.6 µM and -9.75%.
In the same order, the values of `COc1ccc(C(=O)Cn2c(Br)nc3c2c(=O)n(C)c(=O)n3C)cc1OC` are 7.09%, 25.7%, 0.59%, > 20.6 µM and 8.03%.
Taken in the same sequence, the figures for `Cc1sc(-n2c(C)ccc2C)c(C#N)c1C` were -5.35%, -9.11%, 0.959%, > 20.6 µM and 5.91%.
